These results are taken from PubChem BioAssay (NCATS).

Experiment [1] can be described thus: Cell Viability - SK-N-SH (AID 435; calls by dose curve; note: potency is the fitted concentration of half-maximal effect). The note with it: SK-N-SH neuroblastoma cell viability qHTS. The method, boiled down:
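Luminescent ATP signal served as the viability read-out after 40 hours of compound treatment of human neuroblastoma SK-N-SH cells. Concentration-response data, scaled between DMSO and 100 uM tamoxifen, gave AC50 values by standard Hill modeling.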
Background: qHTS replaces the single test concentration by a dilution series.

Experiment [2] is described as follows: Cell Viability - N2a (AID 540).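 Note: plate controls were DMSO alone for no effect and tamoxifen control for full effect; nearly all actives have a fitted effect of over 45% in size.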 The following applies: N2a mouse neuroblastoma cell viability; activity change, negative = cytotoxicity: at 92.2 µM (top of the series). The method, boiled down:
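N2a mouse neuroblastoma, 1500 cells/well, 5 hr settle; compound 40 hr, 37 °C; CellTiter-Glo 20 min RT; luminescence; Hill-fit AC50.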

The nature of experiment [3]: Cell Viability - H-4-II-E (AID 543). Note: % is set by controls: 0 for no effect and ±100 for the full control effect; nearly all actives have a fitted effect of over 35% in size. The note with it: H-4-II-E rat hepatoma viability; series mostly up to 92.2 µM. The method, boiled down: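 qHTS, rat hepatoma H-4-II-E, 1500 cells/well; 40 hr compound exposure, 37 °C; CellTiter-Glo ATP luminescence after 20 min RT; AC50 by standard Hill fit.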
Experiment [4] can be described thus: Cell Viability - Renal Proximal Tubule (AID 545).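 Note: 0% = DMSO only and -100% = 100 µM tamoxifen; nearly all actives have a fitted effect of over 40% in size.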 The note with it: renal proximal tubule cells viability, primary cells of rat origin; activity change, negative = cytotoxicity: at 91.7 µM (top of the series). An outline of the steps:
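Luminescent ATP signal (CellTiter-Glo) served as the viability read-out after 40 hr compound exposure of freshly isolated rat proximal tubule cells at 37 °C. Concentration-dependent ATP loss was fitted with the Hill equation to give AC50.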

A short description of experiment [5]: Cell Viability - LYMP2-001 (AID 921).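 Note: cells exposed to compound for 24 h at 37 °C; nearly all actives have a fitted effect of over 70% in size.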 Note: potency is the fitted concentration of half-maximal effect. The following applies: LYMP2-001 lymphoblastoid cell viability; series mostly up to 92.2 µM. The method, boiled down: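 Steps: seed 2500 lymphoblastoid cells/well; 5 hr, 37 C; add compound; 24 hr, 37 C; CellTiter-Glo reagent, 30 min room temperature; read luminescence. Concentration-response modeled by Hill equation for AC50.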

Experiment [6] can be described thus: MultiTox-Fluor Cytotoxicity Assay - LYMP1-001 - Live Cells (AID 947).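 Note: 0% = DMSO only and full inhibition = tetraoctylammonium bromide control.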 The following applies: LYMP1-001 lymphoblastoid cells, live-cell protease fluorescence viability; series mostly up to 92.2 µM.
Experiment [7] in a line: MultiTox-Fluor Cytotoxicity Assay - LYMP1-002 - Dead Cells (AID 960). Note: nearly all actives have a fitted effect of over 60% in size. Note: potency is the fitted concentration of half-maximal effect. The note with it: LYMP1-002 lymphoblastoid cells, dead-cell protease fluorescence; series mostly up to 46.1 µM. An outline of the steps:
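Readout: fluorescence at 485/520 from cell-impermeant bis-AAF-R110 cleaved by proteases leaking from damaged cells. LYMP1-002 lymphoblastoid line, 16 hr compound treatment at 37 C, concentration-response in qHTS format; Hill-equation AC50 values.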

The nature of experiment [8]: Cell Viability - LYMP1-003 - Assay at 40 hr (AID 964). Note: % is set by controls: 0 for no effect and ±100 for the full control effect; nearly all actives have a fitted effect of over 60% in size. The note with it: LYMP1-003 lymphoblastoid viability; series mostly up to 92.2 µM. The method, boiled down:
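LYMP1-003 lymphoblastoid cells, 2500/well; 5 hr preincubation, 40 hr compound exposure, 37 C; CellTiter-Glo 30 min RT; luminescence; Hill-fit AC50. Positive control tetraoctylammonium bromide.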

The nature of experiment [9]: Cell Viability - LYMP2-004 (AID 966).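 For activity change, negative = cytotoxicity: plate controls were DMSO only for no effect and tetraoctylammonium bromide control for full effect.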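 Note: cells exposed to compound for 24 h; nearly all actives have a fitted effect of over 65% in size.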 Note: potency is the fitted concentration of half-maximal effect. The following applies: LYMP2-004 lymphoblastoid cell viability, qHTS; series mostly up to 92.2 µM. The method, boiled down:
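Luminescent ATP read-out (CellTiter-Glo, 30 min RT) after 24 hr compound exposure at 37 C; 2500 lymphoblastoid cells/well, complete medium. Decrease in ATP = cytotoxicity; AC50 from standard Hill model.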

Experiment [10] is described as follows: Cell Viability - LYMP2-009 (AID 968).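 Note: cells exposed to compound for 24 h at 37 °C; nearly all actives have a fitted effect of over 55% in size.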 Note: potency is the fitted concentration of half-maximal effect. The following applies: LYMP2-009 lymphoblastoid cell viability; series mostly up to 92.2 µM.
Experiment [11] in a line: Cell Viability - LYMP2-015 (AID 971).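 Note: cells exposed to compound for 24 h; nearly all actives have a fitted effect of over 55% in size.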 Note: potency is the fitted concentration of half-maximal effect. The following applies: LYMP2-015 lymphoblastoid cell viability; series mostly up to 92.2 µM. The method, boiled down: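 qHTS cytotoxicity: 2500 cells/well, 5 hr 37 C, compound 24 hr 37 C, CellTiter-Glo 30 min RT, luminescence. Loss of ATP = toxicity; AC50 via standard Hill fit.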
Experiment [12] can be described thus: Cell Viability - LYMP2-017 (AID 972). For activity change, negative = cytotoxicity: % is set by controls: 0 for no effect and ±100 for the full control effect.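 Note: cells exposed to compound for 24 hours at 37 °C; nearly all actives have a fitted effect of over 55% in size.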 Note: potency is the fitted concentration of half-maximal effect. The following applies: LYMP2-017 lymphoblastoid cell viability; series mostly up to 92.2 µM. An outline of the steps: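 Luminescent ATP read-out (CellTiter-Glo, 30 min RT) reports viable cell number. Cells: human lymphoblastoid line, 2500 per well, 5 hr preincubation, 24 hr compound exposure at 37 C. AC50 is derived from qHTS concentration-response data using the standard Hill model.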

A short description of experiment [13]: Cell Viability - LYMP2-019 (AID 973).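 For activity change, negative = cytotoxicity: 0% = DMSO alone and full effect = 92 µM tetraoctylammonium bromide.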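 Note: cells exposed to compound for 24 h at 37 °C; nearly all actives have a fitted effect of over 55% in size.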 Note: potency is the fitted concentration of half-maximal effect. The following applies: LYMP2-019 lymphoblastoid cell line viability; series mostly up to 92.2 µM. The method, boiled down: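 qHTS, 1536-well; 2500 cells/well; 5 hr pre-incubation, 24 hr compound exposure, 37 C; CellTiter-Glo added, 30 min RT; luminescence read; AC50 via standard Hill equation.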
Experiment [14] is described as follows: Cell Viability - LYMP2-010 (AID 981). Note: potency is the fitted concentration of half-maximal effect. The note with it: LYMP2-010 lymphoblastoid cell viability, qHTS; series mostly up to 92.2 µM. An outline of the steps: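 qHTS cytotoxicity, 1536-well: 2500 cells/well, 5 hr settle, 24 hr compound at 37 C, CellTiter-Glo 30 min RT, luminescence read. Decrease in ATP = toxicity; AC50 via standard Hill equation. Positive control tetraoctylammonium bromide.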

Experiment [15] in a line: qHTS assay for small molecule agonists of retinoid X receptor alpha signaling (AID 588544; calls by dose curve). The note with it: HEK293T RXRa-UAS-bla, beta-lactamase reporter, 18 h; 530 nm emission.
The target in experiment [16] is Retinoic acid receptor RXR-alpha (Homo sapiens) (UniProt P19793). Described as above. The following applies: HEK293T RXRa-UAS-bla, beta-lactamase reporter, 18 h; series mostly up to 76.7 µM.
The nature of experiment [17]: qHTS assay for small molecule disruptors of the mitochondrial membrane potential - 5 hr assay (AID 651755; calls by dose curve; note: nearly all actives have a fitted effect of over 40% in size; note: potency is the fitted concentration of half-maximal effect). The following applies: JC-1-type ratio dye; series mostly up to 92.2 µM. An outline of the steps: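 Seed HepG2 overnight, add compound, incubate 5 hr at 37C and 5% CO2, stain 30 min with Mito-MPS, then measure monomer (490/535 nm) and aggregate (540/590 nm) fluorescence.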

Experiment [18] in a line: qHTS assay for small molecule agonists of the antioxidant response element (ARE) signaling pathway measured by Nrf2-dependant transcriptional activity (AID 720636; active = well fitted curve in the direction sought with a large enough effect in the repeat runs; an effect the other way counts as inactive or inconclusive;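 note: HepG2 cells with an ARE-driven luciferase reporter; % of control where 0% means no effect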). The following applies: ARE-luc HepG2, Nrf2 luciferase reporter, 16 h; series mostly up to 92.4 µM. The method, boiled down:
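Nrf2-dependent transcription is measured in ARE-luc HepG2 cells: compound is applied for 16 hr at 37 C after a 6 hr attachment period, and luciferase activity is quantified by luminescence using ONE-Glo.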

The target of experiment [19] is Nuclear receptor subfamily 1 group I member 2 (Rattus norvegicus) (UniProt Q9R1A7). As to the kind of experiment: qHTS assay for small molecule activators of the rat pregnane X receptor (rPXR) signaling pathway (AID 651751; call rule not given here; note: 0% is about no effect). The following applies: rPXR reporter cells, luciferase (One-Glo), 24 h.
Experiment [20] concerns the target Thyroid hormone receptor beta (Homo sapiens) (UniProt P10828). As to the kind of experiment: qHTS assay for small molecule antagonists of thyroid hormone receptor beta signaling (AID 588547; active = well fitted inhibition curve with a large enough effect in the signal ratio, with a control signal flat, not every such curve was filed as active; the % refers to the signal ratio;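 note: cells stimulated with 0.4 nM T3 agonist during compound exposure; % is set by controls: 0 for no effect and ±100 for the full control effect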). The note with it: TR-UAS-bla HEK293, beta-lactamase ratio, antagonist mode, 18 h. The method, boiled down:
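TR-UAS-bla GripTite HEK293 cells in 2% charcoal/dextran FBS medium were preincubated 4 h at 37 C, given compound (0.59 nM to 92 uM) plus 0.4 nM T3 (final) for 18 h, then CCF4 for 2 h at RT; Hill fit gave IC50.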

Results filed as inconclusive are left out. The source made the active and inactive calls. Unless noted, calls come from the whole dose curve; as a rule, active = well fitted curve in the direction sought with a large enough effect; inconclusive = small, poorly fitted or top-dose-only effect, or another doubt; inactive = no such curve, though single readings can be large; an effect the other way counts as inactive or inconclusive.

Sequence of Retinoic acid receptor RXR-alpha (Homo sapiens) (P19793 whole entry, looked up): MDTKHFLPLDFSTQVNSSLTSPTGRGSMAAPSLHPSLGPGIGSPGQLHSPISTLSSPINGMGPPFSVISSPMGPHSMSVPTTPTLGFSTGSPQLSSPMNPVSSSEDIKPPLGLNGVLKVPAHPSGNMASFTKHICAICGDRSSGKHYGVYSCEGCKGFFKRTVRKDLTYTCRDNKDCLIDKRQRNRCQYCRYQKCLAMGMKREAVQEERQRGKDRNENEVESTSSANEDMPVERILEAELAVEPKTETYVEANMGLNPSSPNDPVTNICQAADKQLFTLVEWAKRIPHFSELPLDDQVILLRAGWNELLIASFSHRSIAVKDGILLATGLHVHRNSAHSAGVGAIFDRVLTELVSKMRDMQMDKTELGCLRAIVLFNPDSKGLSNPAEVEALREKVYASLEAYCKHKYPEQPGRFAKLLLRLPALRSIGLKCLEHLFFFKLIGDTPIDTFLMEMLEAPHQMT
Sequence of Thyroid hormone receptor beta (Homo sapiens) (P10828 whole entry, looked up): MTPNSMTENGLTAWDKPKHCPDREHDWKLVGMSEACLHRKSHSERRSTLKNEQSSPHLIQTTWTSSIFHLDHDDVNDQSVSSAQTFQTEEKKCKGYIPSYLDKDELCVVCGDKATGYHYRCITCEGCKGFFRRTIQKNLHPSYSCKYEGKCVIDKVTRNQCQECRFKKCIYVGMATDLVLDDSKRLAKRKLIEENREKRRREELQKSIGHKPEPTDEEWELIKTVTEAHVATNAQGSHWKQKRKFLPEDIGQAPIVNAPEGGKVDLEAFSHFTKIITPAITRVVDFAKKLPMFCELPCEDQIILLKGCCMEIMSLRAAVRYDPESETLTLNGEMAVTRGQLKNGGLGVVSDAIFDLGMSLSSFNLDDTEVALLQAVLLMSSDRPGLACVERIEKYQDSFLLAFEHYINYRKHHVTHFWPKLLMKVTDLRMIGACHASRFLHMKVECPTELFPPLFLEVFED
Sequence of Nuclear receptor subfamily 1 group I member 2 (Rattus norvegicus) (Q9R1A7 whole entry, looked up): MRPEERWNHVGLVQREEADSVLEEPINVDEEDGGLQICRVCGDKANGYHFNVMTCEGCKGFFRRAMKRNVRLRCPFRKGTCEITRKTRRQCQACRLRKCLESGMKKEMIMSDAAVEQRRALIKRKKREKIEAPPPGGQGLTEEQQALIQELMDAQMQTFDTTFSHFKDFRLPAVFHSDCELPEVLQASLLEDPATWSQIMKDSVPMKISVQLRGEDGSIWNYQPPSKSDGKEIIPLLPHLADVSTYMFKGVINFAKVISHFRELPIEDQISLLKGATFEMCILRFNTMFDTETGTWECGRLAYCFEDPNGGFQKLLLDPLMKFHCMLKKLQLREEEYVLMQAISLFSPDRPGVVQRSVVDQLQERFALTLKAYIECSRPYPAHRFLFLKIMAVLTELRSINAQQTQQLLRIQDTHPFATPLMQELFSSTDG

Consider `Nc1cnn([C@@H]2O[C@H](CO)[C@@H](O)[C@H]2O)c(=O)n1`, for which, in experiment [1], the Potency is > 92 µM (inactive). Besides, the activity change, negative = cytotoxicity in experiment [2] is 8.82% (inactive). The Potency entry in experiment [3], in experiment [4], in experiment [5], in experiment [6], in experiment [7] and in experiment [8] was “inactive” in each case. Also, the Potency entry in [9], in experiment [10], in experiment [11], in experiment [12], in experiment [13] and in experiment [14] was “inactive” each time. The Potency entry in experiment [16], in [17] and in experiment [18] was “inactive” each time. In addition, the max response in experiment [15] was 11.7%; in experiment [19], 3.54% (inactive).
For the compound `C/C=C/C=C/C=O`, the Potency was 39.8 µM (active) in [5]; 31.6 µM (active) in experiment [9]; 39.8 µM (active) in [10]; 39.8 µM (active) in experiment [11]; 31.6 µM (active) in experiment [12]; 39.8 µM (active) in experiment [13]. Further, in [14], the Potency is 31.6 µM (active). Moreover, the Potency entry in experiment [6], in experiment [7], in experiment [16], in [17] and in experiment [18] was “inactive” each time. Moreover, the max response in experiment [15] was -9.87%; in [19], -0.0021% (inactive).
On to `O=C(O)/C=C/c1ccc(/C=C/C(=O)O)cc1`, for which the Potency in experiment [1] was > 92 µM (inactive). Moreover, in experiment [2], the activity change, negative = cytotoxicity is -20.9% (inactive). For the same compound, the Potency entry in experiment [3], in experiment [4], in experiment [5], in experiment [6], in experiment [7] and in experiment [8] was “inactive” in each case. The Potency result in experiment [9], in experiment [10], in experiment [11], in [12], in experiment [13] and in experiment [14] was “inactive” each time. Moreover, the Potency entry in experiment [16], in [17] and in experiment [18] was “inactive” throughout. The figures for the max response in [15] and in experiment [19] were 9.62% and 0.0892% (inactive), respectively. The activity change % (negative = inhibition) in [20] is 2.91% (inactive).
With `CCCCCCc1ccc(-c2ccc(C#N)cc2)cc1`, the Potency in [1] is > 92 µM (inactive). Moreover, in [2], the activity change, negative = cytotoxicity is -10.7% (inactive). Besides, the Potency entry in [3], in [4], in experiment [6], in experiment [7], in [8] and in experiment [9] was “inactive” throughout. The Potency result in experiment [10], in [11], in experiment [12], in [13], in experiment [14] and in experiment [16] was “inactive” each time. Besides, the Potency result in experiment [17] and in [18] was “inactive” throughout. The max response in experiment [15] was -25.6%; in [19] it was -10.6% (inactive). In addition, the activity change % (negative = inhibition) in experiment [20] is 6.73% (inactive).
In the case of `c1ccc(CSCc2ccccc2)cc1`, the Potency in experiment [1] was > 92 µM (inactive). In addition, the activity change, negative = cytotoxicity in experiment [2] is -17.4% (inactive). Besides, the Potency entry in experiment [3], in [4], in [5], in [6], in experiment [7] and in experiment [8] was “inactive” each time. In addition, the Potency result in experiment [9], in experiment [10], in [11], in experiment [12], in experiment [13] and in [14] was “inactive” throughout. For the same compound, the Potency result in experiment [16], in experiment [17] and in [18] was “inactive” in each case. Besides, the max response is -16.6% in experiment [15] and -1.32% (inactive) in experiment [19]. The activity change % (negative = inhibition) in experiment [20] was -5.66% (inactive).
As to `Oc1ccc(O)c2c(O)cccc12`, the activity change, negative = cytotoxicity in experiment [2] was -30.1% (inactive). Besides, the Potency result in [4], in experiment [6], in experiment [7], in experiment [8] and in experiment [16] was “inactive” each time. In addition, the Potency in experiment [5], in experiment [9] and in experiment [12] was 50.1 µM (active) in each case. Also, the max response was -16.7% in experiment [15] and 1.1% (inactive) in [19]. In addition, the activity change % (negative = inhibition) in experiment [20] is -24.9% (inactive).
Take `CCCCCCN`: the Potency in [1] was > 92 µM (inactive). The activity change, negative = cytotoxicity in [2] was -7.51% (inactive). Moreover, the Potency result in experiment [3], in [4], in experiment [5], in experiment [6], in experiment [8] and in experiment [9] was “inactive” in each case. Further, the Potency entry in experiment [10], in experiment [11], in [12], in [13], in experiment [14] and in [16] was “inactive” in each case. Also, the Potency result in experiment [17] and in experiment [18] was “inactive” in each case. For the same compound, the max response in experiment [15] was -10.9%; in [19], -1.94% (inactive). Further, in experiment [20], the activity change % (negative = inhibition) was -5.98% (inactive).
With `Cc1c2ccccc2c(C)c2c1ccc1ccccc12`, the activity change, negative = cytotoxicity in experiment [2] is -25% (inactive). Further, the Potency result in experiment [3], in [6], in [9], in [10], in experiment [13] and in experiment [18] was “inactive” in each case. The Potency was 25.1 µM (active) in experiment [7] and 33.5 µM (active) in experiment [17].
